Reference: PubChem BioAssay (Tox21)
Where “and” joins values, the source holds several entries; their conditions need not be identical. Equal entries are not always repeated. Inconclusive results are not listed. A call without a number means that no potency is given here. The source holds several records for some structures; these can differ, active in one and inactive in another. Calls of active or inactive are those of the source. Calls come from the whole dose curve.
Potency is the fitted concentration of half-maximal effect.

Each compound was assayed against Retinoic acid receptor RXR-alpha (Homo sapiens) (UniProt P19793) (assay: qHTS assay to identify small molecule agonists of the RXR signaling pathway (AID 1159527; note: nearly all actives have a fitted effect of over 35% in size)). Details: HEK293T RXRa-UAS-bla, beta-lactamase ratio, 16 h; series mostly up to 76.8 µM.
Retinoic acid receptor RXR-alpha (Homo sapiens), sequence (P19793 whole entry, looked up): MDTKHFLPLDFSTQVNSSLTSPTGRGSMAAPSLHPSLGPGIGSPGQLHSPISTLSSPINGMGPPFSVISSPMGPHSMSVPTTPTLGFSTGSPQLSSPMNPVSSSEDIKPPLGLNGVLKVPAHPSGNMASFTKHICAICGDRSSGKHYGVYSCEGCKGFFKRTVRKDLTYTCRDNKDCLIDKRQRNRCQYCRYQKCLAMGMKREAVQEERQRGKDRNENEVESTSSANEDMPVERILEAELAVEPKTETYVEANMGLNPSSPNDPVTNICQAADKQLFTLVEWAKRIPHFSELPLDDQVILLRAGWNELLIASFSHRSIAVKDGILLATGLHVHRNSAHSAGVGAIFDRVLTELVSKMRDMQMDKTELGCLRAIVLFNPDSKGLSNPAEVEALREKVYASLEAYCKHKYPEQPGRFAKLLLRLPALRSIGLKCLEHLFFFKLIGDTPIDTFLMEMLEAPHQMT
Description: U.S. Tox21 Program National Center for Advancing Translational Sciences [NCATS] NIH Chemical Genomics Center [NCGC] U.S. Environmental Protection Agency [EPA] National Institutes of Environmental Health Sciences [NIEHS] National Toxicology Program [NTP] U.S. Food and Drug Administration [FDA] Tox21 Assay Overview: The Retinoid X receptor (RXR), a nuclear hormone receptor expressed in liver, spleen, placenta, epidermis, central nervous system. These receptors are able to form homo and heterodimers with other nuclear receptors and due to this heterodimerizing ability, RXR functions as master regulators producing diverse physiological effects. Three subtypes of RXR exist; alpha, beta and gamma. Retinoid X receptor alpha (RXR-alpha) has potential roles in metabolic signaling pathways, skin alopecia, dermal cysts, cardiac development, insulin sensitization etc. Therefore screening environmental chemicals on RXR-alpha signaling can be used for the studies focused on such therapeutic applications. For quantification of RXR-alpha ligands signaling, GeneBLAzer RXR alpha-UAS-bla HEK 293T (Life Technologies, Carlsbad, CA) cells containing a beta-lactamase reporter-gene under control of Retinoid X receptor-alpha response element were used to screen Tox21 10K library.
Tox21 Assay Protocol Summary: RXR-alpha HEK 293T cells were dispensed at 2,000 cells/6 uL of assay medium containing 2% charcoal-stripped FBS using a Multidrop Combi (ThermoFisher Scientific, Waltham, MA) dispenser. The assay was performed in black wall/clear-bottom 1536-well plates (Greiner Bio-One North America Inc. Monroe, NC). 9-cis retinoic acid was used as a positive control in the agonist mode screen. After the assay plates were incubated at 37 C and 5% CO2 for 5 hr, 23 nL of compounds dissolved in DMSO, positive controls or DMSO only were transferred to the assay plate by a Pintool station (Kalypsys, San Diego, CA). The assay plates were incubated at 37 C and 5% CO2 for 16 hr. One uL of LiveBLAzer B/G FRET substrate (Life Technologies) was added using a Flying Reagent Dispenser (Aurora Discovery, San Diego, CA) and the plates were incubated at room temperature for 2 hr. Fluorescence intensity (405 nm excitation, 460/530 nm emission) was measured using an Envision plate reader (PerkinElmer, Shelton, CT).
In the case of `CCCN(CCC)C(=O)Cc1c(-c2ccc(Cl)cc2)nc2ccc(Cl)cn12`, the Potency is reported as “inactive”.
With `O=S(=O)(Cl)Cl` the Potency was “inactive”.
With `Nc1c(Br)cc(Br)c2c1C(=O)c1ccccc1C2=O` the activation was 1.05% [at 15.8 µM] (inactive).
`O=C(O)C(F)(F)C(F)(F)C(F)(F)C(F)(F)C(F)(F)F` was tested, and the Potency was “inactive”.
For `CC[N+]1(CCOC(=O)C(O)(c2ccccc2)c2ccccc2)CCCCC1`, the Potency was “inactive”.
For `CCOP(=O)(SC(C)CC)N1CCSC1=O` (stereo not given), the Potency was 11 µM (active).
With `CCC[N+](CCC)(CCC)CCC` the Potency was “inactive”.
In the case of `O=C(O)C(Cl)(Cl)Br`, the Potency is reported as “inactive”.
For `c1ccc2c(c1)-c1cccc3cccc-2c13`, the Potency was “inactive”.
In the case of `O=C(O)C(O)C(O)C(=O)O` (stereo not given), the Potency is reported as “inactive”.
For `CCCN(CCC)c1c([N+](=O)[O-])cc(C(C)C)cc1[N+](=O)[O-]`, the Potency was “inactive”.
With `CC1(C)CC(=O)CC(C)(C)N1[O]` the Potency was “inactive”.
With `CCCC[N+]1(C)[C@@H]2CC(OC(=O)[C@H](CO)c3ccccc3)C[C@H]1[C@@H]1O[C@@H]12` (stereo not given in full) the Potency was “inactive”.
`Clc1ccc(Cl)c(Cl)c1` was tested, and the Potency was “inactive and 12.3 µM (active)”.
In the case of `CCOC(=O)NC(O)C(Cl)(Cl)Cl` (stereo not given), the Potency is reported as “inactive”.
`NC(=S)c1c(Cl)cccc1Cl` was tested, and the Potency was “inactive”.
With `CC(=O)OC(c1ccccc1)C(Cl)(Cl)Cl` (stereo not given) the Potency was “inactive”.
For `Nc1cc(Cl)cc(C(=O)O)c1Cl`, the Potency was “inactive”.
For `SCc1ccccc1`, the Potency was “inactive”.
For `CC(O)CN1CCN(CC(=O)[O-])CCN(CC(=O)[O-])CCN(CC(=O)[O-])CC1.[Gd+3]` (stereo not given), the Potency was “inactive”.
With `C=CCN1C[C@H](C)N([C@H](c2ccc(C(=O)N(CC)CC)cc2)c2cccc(OC)c2)C[C@H]1C` the Potency was “inactive”.
With `CC(Oc1cc(Cl)c(Cl)cc1Cl)C(=O)O` (stereo not given) the Potency was “inactive”.
`C=CC(=O)NC(C)(C)CC(C)=O` was tested, and the Potency was “inactive”.
`CC(C)(C)NCC(O)c1ccccc1Cl` (stereo not given) was tested, and the Potency was “inactive”.
`CCc1cnc(C2=NC(C)(C(C)C)C(=O)N2)c(C(=O)O)c1` (stereo not given) was tested, and the Potency was “inactive”.
With `Nc1ccc2c(c1)Cc1ccccc1-2` the Potency was “inactive”.
`CCC1(CC)C(=O)NC(=O)NC1=O` was tested, and the Potency was “inactive”.
In the case of `O=CC=O`, the Potency is reported as “inactive”.
In the case of `CC(C)c1ccc(NC(=O)N(C)C)cc1`, the Potency is reported as “inactive”.
With `CC(C)(C)OOC(C)(C)CCC(C)(C)OOC(C)(C)C` the Potency was “inactive”.
`C=CCOC(=O)C(C)(C)OC(=O)c1cc(-n2c(=O)cc(C(F)(F)F)n(C)c2=O)ccc1Cl` was tested, and the Potency was “inactive”.
For `O=C(CCl)CCl`, the Potency was “inactive”.
`CCC1CCC(=O)O1` (stereo not given) was tested, and the Potency was “inactive”.
For `COCc1cnc(C2=NC(C)(C(C)C)C(=O)N2)c(C(=O)O)c1` (stereo not given), the Potency was “inactive”.
`CCC(C)(C)O` was tested, and the Potency was “inactive”.
For `NNCCO`, the Potency was “inactive”.
For `CC(C)(C)NCC(O)c1cc(Cl)c(N)c(C(F)(F)F)c1` (stereo not given), the Potency was “inactive”.
With `CN(C1CCCCC1)C1CCCCC1` the Potency was “inactive”.
With `Clc1ccc2ccccc2c1` the Potency was “inactive”.
With `COc1ccccc1N1CCNCC1` the Potency was “inactive”.
